NS1 function inh: influenza NS1 inhibition. Potency, µM (top dose mostly 46.1 µM), for inactives: top-dose activity, positive = more growth. 270,000 compounds, 0.4% hits; calls by dose curve; further: potency means the concentration at half of the fitted maximal effect; actives are rising curves; nearly all actives have a fitted effect of over 50% in size
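Recovery from NS1-induced slow growth read by OD600 in budding yeast switched to galactose assay medium (pH 6.0, -URA) at 1:100 dilution. Compound 23 nl per well; the matching strain lacking NS1 serves as control.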
Pf growth 96h: P. falciparum growth inhibition at 96 hours. P. falciparum luciferase reporter growth, 96 h. Potency, µM (top dose mostly 28.7 µM), without a hit: at the top dose activity change, negative = inhibition, usual class: inhibitors. 320,000 compounds, 6.9% hits. AID 504834; further: potency means the concentration at half of the fitted maximal effect; on the % scale 0 is the no-effect control and ±100 the full control effect
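Delayed-death screen, second-generation endpoint: infected erythrocytes, 2% hematocrit, 0.05% parasitemia final; 96 hours at 37 C, 5% CO2; luciferase detection reagent; luminescence decrease equals reduced growth.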
Shiga toxin inh: Shiga toxin inhibition. 290,000 compounds, 9.2% hits. AID 2315. inhibition, % at 38.7 µM. Vero cells, Shiga toxin protein synthesis inhibition reporter; in the data active means inhibition mostly above about 28%, no sharp cut-off; inactive means mostly below about 43%; further: 0% is about no effect
Pf growth 48h: inhibits P. falciparum growth in the first generation, 48 h | P. falciparum luciferase growth in erythrocytes, 48 h | Potency, µM (doses to about 28.7 µM), inactives show at the highest dose activity change, negative = inhibition, most hits filed as inhibitors | 310,000 compounds, 5.9% hits | AID 504832; further: potency means the concentration at half of the fitted maximal effect; on the % scale 0 is the no-effect control and ±100 the full control effect
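Compounds are pin-transferred into medium, infected erythrocytes (2% hematocrit, 0.1% parasitemia final) are added, and plates sit one parasite generation at 37 C in 5% CO2. Detection reagent is then added and luminescence measured.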
CHX counter: counter-screen for Shiga toxin inhibitors: cycloheximide protein synthesis inhibition; cell reporter, cycloheximide protein synthesis inhibition counterscreen; max response, %; 300,000 compounds, 12% hits; AID 2314; in the data active means max response mostly above about 13%, no sharp cut-off; inactive means mostly below about 14%; further: read at 38.3 µM for the half of the compounds with a filed dose; 0% is about no effect
Numbers without * were called inactive; i = inactive; u = inconclusive; x = no result shown; [ ] = remark or other dose. Most compounds without a hit are left out; they make up all but 21% or so of the library. Unless noted, the call rests on the fitted dose curve; in most records, active means well fitted inhibition curve with a large enough effect; inconclusive means small, poorly fitted or top-dose-only effect, or another doubt; inactive means no such curve, though single readings can be large or run the other way.

SMILES	NS1 function inh	Pf growth 96h	Shiga toxin inh	Pf growth 48h	CHX counter
CN(C)c1ccc(/C=C2\CCCc3c2nc2ccccc2c3C(=O)O)cc1	-3.7%	42.4%	118.1*	106.2%	45.5*
CN(C)c1cc(-c2ccccc2)nc(-c2ccccc2)n1	9.8%	0.0%	x	33.1%	-2.6
Cc1cccc(NC(=O)CCS(=O)(=O)c2cc3c(cc2Cl)NC(=O)CO3)c1	15.7%	36.3%	-3.8	5.7%	-13.1
O=C(NCCc1ccccc1)c1cccc(Br)c1	-42.1%	11.5%	78.9*	145.6%	39.0*
O=C(NC1CCCCCC1)C1c2ccccc2C(=O)N1Cc1ccco1 (stereo not given)	-5.0%	1.04µM*	-4.7	0.3%	-1.5
O=C(c1ccccc1CCc1ccccc1)N1CCOCC1	-0.7%	x	-11.8	-8.2%	1.1
CC(C)c1ccc(NC(=O)[C@H](Cc2c[nH]c3ccccc23)NC(=O)[C@@H]2Cc3ccccc3CN2)cc1	17.0%	u	26.9	u	24.2*
COc1ccc(/C=N/n2c(-c3ccco3)nc3ccccc3c2=O)cc1	-0.9%	u	45.3*	-26.7%	28.1
Cc1ccc(-n2c(C)nc3oc4ccccc4c(=O)c3c2=O)cc1	7.8%	-58.8%	120.6*	186.2%	47.3*
Cc1ccc(NC(=O)NC2CC(=O)N(c3ccc4c(c3)OCCO4)C2)c(C)c1 (stereo not given)	x	-13.5%	x	u	x
N/C(=N\OCc1ccccc1)c1nonc1N	x	u	98.8*	226.8%	54.7*
Cc1c(NS(=O)(=O)c2ccc3c(c2)CCN3C(=O)C2CC2)c(=O)n(-c2ccccc2)n1C	3.9%	u	14.0	u	-1.4
Oc1ccc(/C=N/N=C/c2ccc(O)cc2)cc1	-1.2%	7.6%	115.1*	u	50.0*
CCCc1c(C)c2cc(C)ccc2[nH]c1=O	-93.8%	9.28µM*	4.3	14.9%	-2.4
O=C(CC1C(=O)NCCN1Cc1ccc(F)c(F)c1)NCCCn1ccnc1 (stereo not given)	-2.1%	15.1%	13.0	33.4%	4.9
N#Cc1c(NC(=O)CSc2nc(N)cc(=O)[nH]2)sc2c1CCCCCC2	-15.0%	25.7%	-5.8	-0.6%	-2.7
CCc1ccc2nc(NC3=NCN(CCOC)CN3)nc(C)c2c1	6.7%	x	x	x	x
O=C(NCCc1c[nH]c2ccccc12)/C(=C\c1cccnc1)NC(=O)c1ccccc1F	1.8%	-25.3%	-8.2	u	1.0
COC(=O)c1cn(-c2ccccc2)nc1-c1ccccc1	-0.5%	-3.9%	-6.7	x	-3.1
Cn1c(CCCNC(=O)c2ccccc2)nc2ccccc21	-4.1%	-15.4%	4.1	-2.9%	-1.2
Cc1ccc(NS(=O)(=O)c2ccc(C(=O)N3CCCC(C(F)(F)F)C3)cc2)cc1 (stereo not given)	x	14.2%	x	u	x
COc1ccc(NC(=O)Nc2ccc3nonc3c2)cc1	-2.0%	126.5%	66.5*	103.5%	34.2*
O=C(NC(Cc1ccccc1)C(=O)N1CCN(c2ccccc2O)CC1)c1ccccc1 (stereo not given)	x	6.57µM*	x	8.28µM*	x
Cc1ccc(NC(=O)c2ccn(C)n2)c(Br)c1	-1.6%	4.6%	163.3*	422.7%	80.8*
COc1ccc(-c2c3c(cc4ncn(Cc5ccccc5)c24)COC3=O)cc1	x	1.3%	x	u	x
SMILES	NS1 function inh	Pf growth 96h	Shiga toxin inh	Pf growth 48h	CHX counter
Cc1[nH]nc2c1C(c1cccc(O)c1)C1=C(CC(C)(C)CC1=O)N2 (stereo not given)	3.8%	-1.8%[5.75 µM]	-6.4	u	-1.6
Cc1ncsc1CCOC(=O)c1ccc([N+](=O)[O-])cc1	-10.9%	8.9%	40.9*	23.4%	24.6*
O=C(Cn1cccc1C(=O)c1ccccc1)NCc1ccccc1Cl	-8.6%	8.9%	75.0*	21.3%	37.6*
CSc1cccc(NC(=O)CCC(=O)O)c1	-3.2%	17.8%	11.7	17.2%	6.5
COc1ccccc1N/N=C1\COC(C)(C)CC1=O	-5.9%	26.5%	137.5*	23.9%	34.0*
CC(=O)Nc1ccc(C(=O)OCC(=O)NCc2cccs2)cc1	x	14.9%	x	19.7%	x
COc1ccc(C)cc1Nc1n[n+](-c2ccccc2)c(-c2ccc(SC)cc2)s1	4.1%	u	51.5*	u	41.8*
Cc1cc(O)c(C=Nc2cccc(Cl)c2)c(=O)o1	-7.8%	0.2%	1.7	28.1%	-3.8
CCOC(=O)C1CCN(c2c(NCCN3CCN(c4ccccc4)CC3)c(=O)c2=O)CC1	6.0%	-7.9%	-0.8	-13.0%	-5.0
CC1=C(C(N)=O)C(c2cccs2)n2nc(-c3cccc(Cl)c3)nc2N1 (stereo not given)	0.4%	1.1%	3.2	7.3%	-2.0
CCc1ccc(Nc2n[n+](-c3ccccc3)c(-c3ccc(SC)cc3)s2)cc1	19.8%	4.65µM*	34.2*	u	33.3*
C/C(=N\OCC(=O)Nc1ccccc1Br)c1cccs1	x	-1.0%	55.1*	-1.9%	28.0*
COc1cccc(NC(=O)CCc2ccccc2)c1	x	139.3%	x	61.6%	x
Fc1ccc(-n2cc(CNCCc3ccccn3)c(-c3ccccc3Cl)n2)cc1	7.1%	22.9%	-4.3	8.28µM*	-2.1
CC1CCCCN1Cc1c(O)ccc2c(=O)c(-c3ccc(Cl)cc3Cl)coc12 (stereo not given)	-0.4%	9.5%	-8.9	u	-1.9
Nc1ccc(C(=O)N/N=C/c2cn(Cc3ccc(F)cc3)c3ccccc23)cc1	12.9%	u	107.2*	6.5%	33.1*
COc1ccc(Cl)cc1NC(=O)c1ccco1	-23.0%	x	-8.3	8.0%	-2.8
O=C1NC(c2ccncc2)Nc2ccccc21 (stereo not given)	8.8%	-22.2%	-19.1	23.1%	-11.1
O=C(NCCC1=CCCCC1)c1ccc(CN2CCOCC2)cc1	-8.0%	91.3%	44.6*	345.4%	40.0*
CC1CCC(NC(=O)CCS(=O)(=O)c2ccc3c(c2)oc(=O)n3C)CC1 (stereo not given)	-3.4%	-26.9%	-3.1	-25.6%	-2.6
O=C(CSc1nnc(-c2cccc(S(=O)(=O)N3CCCCC3)c2)o1)NCCC1=CCCCC1	1.4%	u	9.6	u	0.8
O=C(N/N=C/c1c[nH]c2ccccc12)c1ccc(Br)cc1	-19.0%	u	54.3*	20.2%	31.7*
O=C(N/N=C/c1ccc(Br)s1)c1cccnc1	-0.4%	20.1%	42.1*	u	26.3*
COc1ccc(C(=O)Nc2cc(OC)c(Cl)cc2OC)cc1	x	5.22µM*	22.0	10.4%	13.8
CCC(C(=O)OCC(=O)N1CCN(S(=O)(=O)c2ccc(C)cc2C)CC1)c1ccccc1 (stereo not given)	x	9.28µM*	x	13.1µM*	x
CC(C)C(=O)Nc1ccc(NC(=O)c2ccc([N+](=O)[O-])cc2Cl)cc1	6.6%	0.4%	-2.0	14.1%	-1.0
S=C(Nc1cccnc1)N1CCc2ccccc21	1.1%	5.22µM*	-4.2	10.2%	-0.7
NC(=S)c1cn(C2OC(CO)C(O)C2O)c2ncnc(N)c12 (stereo not given)	0.8%	4.15µM*	-5.4	1.31µM*	-2.2
